The structures appear in SMILES notation. A number with no mark means an inactive call. No rule for the calls is given here.

The test has as its target Pantothenate synthetase (Mycobacterium tuberculosis (strain ATCC 25618 / H37Rv)) (UniProt P9WIL5). The test is described as follows: Coupled enzyme confirmation of inhibitors against recombinant Mtb PanC (AID 375).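 Also: 0% = full reaction with vehicle and 100% = no enzyme background.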 Particulars: coupled enzyme assay; at 10 µM, hits give high values.

Pantothenate synthetase (Mycobacterium tuberculosis (strain ATCC 25618 / H37Rv)), sequence (P9WIL5 whole entry, looked up): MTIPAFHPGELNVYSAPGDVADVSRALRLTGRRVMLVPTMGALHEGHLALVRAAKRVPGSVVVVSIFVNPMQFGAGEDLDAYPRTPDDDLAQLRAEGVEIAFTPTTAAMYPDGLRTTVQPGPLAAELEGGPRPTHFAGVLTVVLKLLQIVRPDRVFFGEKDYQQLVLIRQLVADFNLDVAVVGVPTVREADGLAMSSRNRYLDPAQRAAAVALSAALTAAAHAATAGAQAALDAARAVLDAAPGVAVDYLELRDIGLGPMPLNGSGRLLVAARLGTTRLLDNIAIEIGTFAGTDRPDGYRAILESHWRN

`CCOC(=O)CSc1nnc([C@H](CC(C)C)NC(=O)OC(C)(C)C)o1`: the inhibition (commonly the change of the read-out against control, counted positive when it falls) is 2%.

Regarding `CC(=O)[C@@]1(O)CC[C@H]2[C@@H]3CCC4=CC(=O)CC[C@]4(C)[C@H]3[C@@H](O)C[C@@]21C`, the inhibition is 0%.

Consider `CC(C)(C)n1nnnc1CN1CCC(NC(=O)NC2CCCCC2)CC1`, for which the inhibition was 0%.

Regarding `Cc1nc2c(o1)CCc1ccccc1C2O` (stereo unspecified), the inhibition was 0%.

Turning to `O=C(COC(=O)CCOc1ccccc1)Nc1ccc(Cl)cn1`, the inhibition was 0%.

Take `Cc1cc(NCCN(C)C)n2nc(-c3cccs3)cc2n1`: the inhibition is 0%.

Turning to `COc1cccc(-c2nc(CS(=O)CC(=O)NCCCOC(C)C)c(C)o2)c1` (stereo unspecified), the inhibition was 2%.

Regarding `COc1ccc(NC(C)=O)cc1NC(=O)CN1CCN(c2ccccn2)CC1`, the inhibition is 0%.

On to `CCC(C)(C)n1nnnc1C(c1ccccc1OC)N1CCSCC1` (stereo unspecified), for which the inhibition is 5%.

For the compound `COc1ccc(-n2c(SCC#N)nc3ccccc3c2=O)cc1`, the inhibition is 1%.

Turning to `CCCOC(=O)CSc1nc(N)c(C#N)c(CC)c1C#N`, the inhibition was 8%.

Turning to `COc1cc(-c2c(C#N)c(N)nc3c2CCCC3)cc(OC)c1OC`, the inhibition is 5%.

Consider `O=C(NCCO)c1cc2ccccc2cc1O`, for which the inhibition is 0%.

For the compound `Cc1csc2nc(CNC(=O)c3ccco3)cn12`, the inhibition is 0%.

With `CCCCN(Cc1cc2cc(OC)ccc2[nH]c1=O)C(=O)COc1ccccc1`, the inhibition was 2%.

With `Cc1cccc(-n2ncc3c(NCCCn4ccnc4)ncnc32)c1`, the inhibition was 4%.

Turning to `COc1cc2c(cc1OC)CN(Cc1nc3ccsc3c(=O)[nH]1)CC2`, the inhibition is 6%.

With `NC(=O)c1ccsc1NC(=O)COC(=O)Cc1ccsc1`, the inhibition is 3%.

`COc1cc2nc(SCC(=O)NC3CC3)n(CCC3=CCCCC3)c(=O)c2cc1OC`: the inhibition is 1%.

Turning to `O=C(CCCSc1nc2ccccc2s1)NC1=NCCS1`, the inhibition is 0%.

For `Cc1cccc(C)c1NC(=O)CC(NCc1ccco1)C(=O)O` (stereo unspecified), the inhibition was 0%.

For the compound `Cc1cc(C)nc(Sc2ccc3nnc(C(F)(F)C(F)(F)C(F)(F)F)n3n2)n1`, the inhibition was 6%.

Turning to `CC1CCN(c2nc3c(c(=O)[nH]c(=O)n3C)n2CCSc2ncccn2)CC1`, the inhibition is 0%.

As for `O=C(CC(C(=O)N1CCc2ccccc21)n1ccnc1)NCc1cccnc1` (stereo unspecified), the inhibition was 0%.

For `Cc1cc2cc(CN(CC3CCCO3)C(=O)c3cnccn3)c(=O)[nH]c2cc1C` (stereo unspecified), the inhibition was 4%.

In the case of `CC(=O)Nc1ccc(N=Cc2nc(-c3ccc(C)cc3)oc2O)cc1`, the inhibition was 0%.

For the compound `COc1ccc(CNS(=O)(=O)c2ccc3oc(C(=O)O)c(C)c3c2)cc1`, the inhibition was 0%.

As to `C=CCn1c(SCC2=C(C(=O)OCC)C(C)NC(=O)N2)nnc1C1CCCCC1` (stereo unspecified), the inhibition was 0%.

On to `O=C1CC(N2CCOCC2)C(=O)N1c1ccc2c(c1)OCO2` (stereo unspecified), for which the inhibition was 1%.

`Cc1cc(N2C(=O)CC(N3CCN(c4ccc(C(=O)c5cccs5)cc4)CC3)C2=O)no1` (stereo unspecified): the inhibition is 0%.

For `CC(NC(=O)c1ccc(F)cc1)C(c1cccs1)N1CCN(C)CC1` (stereo unspecified), the inhibition was 3%.

Take `C[C@]12CC[C@@H]3c4ccc(OC(=O)c5ccccc5)cc4CC[C@H]3[C@@H]1CC[C@@H]2O`: the inhibition is 0%.

Take `COc1ccc(NC(=O)Cn2nnc(-c3ccccc3F)n2)cc1Cl`: the inhibition was 0%.

Consider `CC(C)OC(=O)CN1C(=O)C(C)(C)Oc2ccc(C(=O)NC3CC3)cc21`, for which the inhibition was 0%.

For `c1ccc2c(c1)nc(-c1ccncc1)n1nnnc21`, the inhibition is 11%.

In the case of `CN(C)S(=O)(=O)c1ccc2c(c1)C(CC(=O)O)OC2=O` (stereo unspecified), the inhibition was 4%.

Consider `CCOC(=O)c1c(COC(=O)c2ccco2)nc2ccccc2[n+]1[O-]`, for which the inhibition was 0%.

With `CCN1CCN(Cc2ccc(NC(=O)Nc3ccc(SC)cc3)cc2)CC1`, the inhibition is 2%.

As to `COc1ccc(OC)c(C2=NOC(C(=O)Nc3cccnc3)C2)c1` (stereo unspecified), the inhibition is 0%.

In the case of `CCc1ccccc1OCCCCCNCCO`, the inhibition is 3%.

As to `CCOC(=O)c1ccc(N2C(=O)CC(N(C)CCc3ccc(OC)c(OC)c3)C2=O)cc1` (stereo unspecified), the inhibition was 2%.

Turning to `CC(n1cnnn1)C12CC3CC(CC(C3)C1)C2` (stereo unspecified), the inhibition was 8%.

For `CCOC(=O)CSC1=C(C#N)C(=O)NC(c2ccc(OC)c(OC)c2)S1` (stereo unspecified), the inhibition was 16%.

With `O=C(NCCCCNC(=O)c1cccnc1)c1cccnc1`, the inhibition is 0%.

With `COc1ccc(C(CC(=O)O)NC(=O)c2ccccc2)cc1OC` (stereo unspecified), the inhibition is 0%.

Regarding `Nc1nc(SCc2ccc(Cl)cc2Cl)n[nH]1`, the inhibition was 5%.

For the origin of these results see PubChem BioAssay.
